From PubChem BioAssay AID602388 (National Center for Advancing Translational Sciences (NCATS), 2012)
This is one part of the list. Records with an inconclusive call do not appear. Calls of active or inactive are those of the source. The call rests on the fitted dose curve; in most records, active means well fitted inhibition curve with a large enough effect; inconclusive means small, poorly fitted or top-dose-only effect; inactive means flat fitted curve, though single readings scatter.

Each molecule was assayed against Regulator of G-protein signaling 4 (Homo sapiens) (UniProt P49798) (assay: qHTS for Inhibitors of Regulator of G Protein Signaling(RGS) 4: Hit Validation). Details: RGS4 GAP activity, Transcreener GDP fluorescence polarization.
Sequence of Regulator of G-protein signaling 4 (Homo sapiens) (P49798 whole entry, looked up, the tested form may be a part): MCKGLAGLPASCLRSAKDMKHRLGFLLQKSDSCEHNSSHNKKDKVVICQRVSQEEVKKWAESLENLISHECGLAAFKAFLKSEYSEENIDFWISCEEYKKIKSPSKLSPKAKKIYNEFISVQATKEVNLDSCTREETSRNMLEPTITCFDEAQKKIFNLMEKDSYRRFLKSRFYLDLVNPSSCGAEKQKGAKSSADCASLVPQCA
Source text: G-protein-coupled receptors (GPCRs) are well-established targets for drug discovery and development. Members of the "regulator of G-protein signaling" (RGS)-protein superfamily have recently emerged as critical modulators of specific GPCR signaling pathways. […] Combining specific RGS domain inhibitors with existing GPCR agonists should potentiate cellular responses and could also increase the specificity of action of existing therapeutics. Small molecule modulators of RGS domain activity should also have clinical utility in inhibiting or potentiating the actions of endogenous GPCR agonists. In particular, the diversity of RGS proteins with highly localized and dynamically regulated distributions in the human brain makes this family of proteins attractive targets for pharmacotherapy of central nervous system (CNS) disorders such as Parkinson's disease, schizophrenia, and anxiety. […] This assay was used to screen the NIH Molecular Libraries Small Molecule Repository (MLSMR) in order to identify a small molecule that inhibits RGS4. NIH Chemical Genomics Center [NCGC] NIH Molecular Libraries Probe Centers Network [MLPCN] MLPCN Grant: DA030555 Assay Submitter (PI): David Siderovski, University of North Carolina Chapel Hill (School of Medicine)
Two microliters of 500nM (2x working concentration) is dispensed into black medium-binding solid-bottom Kalypsys plates. Then with the Kalypsys pintool 23nl of control and compounds are transferred; the control compound is […] CCG-4986 (working concentration). […] An initial fluorescent polarization read (620 nm/688 nm) is performed on the Envision before the plate is incubated for 90 minutes at 30 deg C at a relative humidity of 80%. The plate is once more centrifuged at 1000 RPM for 15 seconds and another Envision fluorescent polarization (620 nm/688 nm) read is carried out.

Potency, active:
Cc1ccc(-n2nc(-c3ccco3)cc2C(=O)NCc2cccnc2)cc1 6.7 µM
Cc1ccc(-c2nc3ccccn3c2Nc2c(C)cccc2C)o1 10.6 µM
O=C(Nc1nc(-c2ccncc2)cs1)C1COc2ccccc2O1 (stereo not drawn) 5.32 µM
